# Assay outcomes as filed in PubChem BioAssay.
# These entries were drawn from the full list.
# aSyn UTR act = Activators working through SNCA 5'UTR binding (MLPCN); alpha-synuclein 5'UTR reporter, activators screen; activity score, % (tested at 7.5 µM), hits read low; 7.1% of 300,000 active; AID 1814; in the data active = activity score below about -60%
# Numbers stand for hits; – = inactive.
SMILES,aSyn UTR act
O=C(Nc1ccc(NC(=O)c2ccc([N+](=O)[O-])o2)cc1Cl)c1ccco1,-173.4
CN(C(=O)c1ccc2c(Cl)c3c(nc2c1)CCC3)c1ccccc1,-223.0
O=C(COc1ccccc1)Nc1ccc(Cl)cn1,-114
CC1CCC(NC(=O)c2cc3c(=O)n(C)c4ccccc4c3n2C)CC1 (stereo not given),-98
COc1ccccc1C(=O)Nc1nc2ccccc2[nH]1,–
CC(C)c1nnc(NC(=O)c2nc(S(=O)(=O)Cc3ccccc3)ncc2Cl)s1,-81.3
COc1cccc(/C=N/n2cnc3ccccc32)c1OC,-191
Cc1ccsc1CN(C)C(=O)CCc1nnc(COc2ccccc2)o1,-62
CC1(C)CC(=O)c2sc(NC(=O)c3ccco3)nc2C1,-120
CCn1c2ccccc2c2cc(NC(=O)c3cccc(OC)c3)ccc21,-179.7
CN(c1cccc(NC(=O)COc2ccc(Cl)cc2Cl)c1)S(C)(=O)=O,-131
Clc1ccc(CSc2ccc(-c3ccco3)nn2)cc1,-165
c1ccc2c(COn3nnc4ccccc43)cccc2c1,-223
Cc1ccc(NC(=O)C(=O)NC(C)C2COc3ccccc3O2)cc1 (stereo not given),-71
COc1cccc(CNc2cccc3cccnc23)c1O,-87.7
O=C(Nc1ccc(F)cc1)Oc1ccc[nH]c1=O,-82.4
Cc1ccc(CSc2ccc(-c3ccco3)nn2)cc1,-142
COc1ccc(C(=O)CCc2ccccc2)cc1,-111
CCCC(=O)Nc1ccc(NC(=O)c2ccccc2Cl)nc1,-76
CCC(=O)c1ccc(OCc2ccc(C#N)cc2)cc1,-112
c1ccc2c(c1)CC/C2=N/Nc1nc2ccccc2[nH]1,-174
CCCC(=O)Nc1ccc(NC(=O)c2cccs2)cn1,-104.7
N#C/C(=C(/O)c1ccc(-c2cccc([N+](=O)[O-])c2)o1)c1nc2ccccc2s1,-105
CCC(C)(C)c1ccc(OCCCC[n+]2cccc(C)c2C)c(C(C)(C)CC)c1,–
CCn1cc(C(=O)NC(=S)Nc2ccccc2[N+](=O)[O-])cn1,-94
SMILES,aSyn UTR act
c1ccc(SCCN2CCc3ccccc3C2)cc1,-97
COc1ccccc1Nc1ccc([N+](=O)[O-])cn1,-73.8
COc1ccc(OCc2cc(C(=O)NC(C)Cn3cncn3)no2)c(Cl)c1 (stereo not given),-62
CCOC(=O)N/N=C(\C)c1cccs1,-67.2
N#CCc1ccc(C(=O)c2ccccc2)s1,-70
COc1ccc(NC(=O)Nc2nc3c(s2)CCCC3)cc1,-155
O=C(NC(=S)Nc1ccccc1[N+](=O)[O-])c1ccccc1Cl,-94
COC(=O)c1cnc(SCc2ccc(C)cc2)n1C,-81
CC(C)CC(=O)Nc1ccc(C(=O)NNC(=S)NC(=O)C2CCCCC2)cc1,–
CCNC(=S)NNC(=O)c1cc(-c2cccc(OCC)c2)nc2ccccc12,-89
COc1ccc2nc(C)cc(N/N=C/c3cccc(OC)c3O)c2c1,–
CC(C)(C)NC(=O)C(=O)NNC(=O)c1cccc(F)c1,-89
O=C(Nc1ccc2c(c1)OCO2)c1cccc(Cl)c1,-148
CSc1ccc(CNc2ccc(Cl)cc2)cc1,-114
CC(=O)Nc1ccc(-c2csc(NC(=O)C3=COCCO3)n2)cc1,-114.7
O=C1c2ccccc2S(=O)(=O)c2cc(N3CCC4(CC3)OCCO4)ccc21,-118
Cc1cccc(NC(=O)C(=O)NCCCc2ccccc2)c1,-76.6
CCC(=O)Nc1sc(C(=O)Nc2ccccc2F)c(C)c1C(=O)OC,-64
CCc1ccc(/C=C2\SC(=S)N(CCC(=O)Nc3cc(C)on3)C2=O)cc1,–
CSc1ccc(CNc2ccccn2)cc1,-99.5
Cn1ncc(Cl)c1C(=O)Nc1nc2ccc(Cl)cc2s1,-198
O=c1c2ccccc2nnn1COc1cccc2ccccc12,-147
CCN1CCc2c(sc(NC(=O)C3COc4ccccc4O3)c2C(N)=O)C1 (stereo not given),-96
CN(C)c1ccc(/C=C/c2nnnn2-c2ccccc2)cc1,-157
COc1ccccc1OCCSc1nnnn1C1CCCCC1,-81.4
SMILES,aSyn UTR act
Nc1c2c(nc3sc4c(c13)CCCC4)-c1ccccc1CC2,-75.3
COC(=O)c1c(NC(=O)c2nc3ccccc3s2)sc2c1CC(C)(C)NC2(C)C,–
COc1ccc(/C(C)=N/NC(=O)c2nc(C)cc(C)n2)cc1,-114
O=C(Cn1nc(C(=O)O)c2ccccc2c1=O)Nc1nc(-c2ccccc2)cs1,-71
CCCNC(=O)c1oc2ccc3c(c2c1C)C(=O)CC(C)(C)O3,-89.2
Clc1ccccc1-c1nc(-c2ccncc2)no1,-112
NC(=O)CN1C(=O)C(O)(CC(=O)/C=C\c2ccc3c(c2)OCO3)c2ccccc21 (stereo not given),-70
CC(=O)Nc1ccc(-c2csc(N/N=C(/C)c3ccccc3)n2)cc1,-102
CCCOc1ccc(CNC(=O)Cc2cccs2)cc1,-98
CCOc1cc(/C=C\c2[nH]c(=O)[nH]c(=O)c2[N+](=O)[O-])ccc1OC(C)CC (stereo not given),-67.0
Cc1nnc(SC(=O)N2c3ccccc3Sc3ccccc32)s1,-66.2
Clc1ccc2c(c1)[C@H]1OCC[C@H]1[C@@H](c1ccco1)N2,-168
COc1ccc(-c2cc(CS(=O)(=O)c3ccccc3)on2)cc1,-158.0
Clc1ccc(/C=N/Nc2ncnc3ccccc23)cc1Cl,-318
O=C(N/N=C\c1ccc([N+](=O)[O-])s1)c1cncc(Br)c1,–
O=c1c(-c2ccc(F)cc2)coc2c3c(ccc12)OCCO3,-128
O=C(CCc1nnc(-c2ccc3c(c2)OCO3)o1)N1CCC(c2ccc(F)cc2)C1 (stereo not given),-104
Cc1occc1C(=O)OCC(=O)Nc1ccc(F)cc1,-62
N#C/C(=C(/O)CSc1ccccn1)c1nc2ccccc2s1,-62
COc1ccc2nc(NC(=O)C3CCN(C(=O)c4ccco4)CC3)sc2c1,-73.4
N=C1C(c2nc3ccccc3[nH]2)=C(O)CN1c1ccc(F)cc1,-65.0
O=C(O)c1ccc(N=NN2CCCCCC2)cc1,-168
Cc1ccc(C(=O)Nc2ccc3c(c2)OCO3)cc1NC(=O)c1ccco1,-70.8
COC(=O)N1N=C(c2ccccc2)CC1(O)C(F)(F)F (stereo not given),-65
O=C(NN=C1C2CC3CC(C2)CC1C3)c1cccs1,-86.8
SMILES,aSyn UTR act
CC(=O)C(C)Oc1ccc2c3c(c(=O)oc2c1)CCCC3 (stereo not given),-79
Cc1cccc(-c2nc(-c3ccncc3)no2)c1,-68.5
S=C(NCCc1ccccc1)Nc1ccc(Cl)cc1,-135.0
O=C(Cn1ncc(N2CCOCC2)c(Br)c1=O)c1ccc(Cl)cc1,-111
C/C(=N\Nc1cccc2cccnc12)c1ccc(C)cc1,-170.2
CS(=O)(=O)N1N=C(c2ccc(Br)cc2)CC1c1cccs1 (stereo not given),-117
CCc1ccc(OCC(=O)O/N=C(\N)c2ccccn2)cc1,-91
Cn1c(N)c(C(C[N+](=O)[O-])c2c(F)cccc2Cl)c(=O)n(C)c1=O (stereo not given),-66
O=C(Nc1ccc2c(c1)nc1n2CCN(Cc2ccccc2)C1)c1cccs1,-91
CC1CCCCN1C(=O)CSc1ccc(-c2ccc(F)cc2)nn1 (stereo not given),-76
COc1cc2ccccc2cc1C(=O)Nc1ccc(CN2CCOCC2)cc1,-112
CCN(CC)CCNC(=O)c1ccc(NC(=O)c2ccc(S(=O)(=O)N3CCCCCC3)cc2)cc1,-64.0
O=C(Cc1ccc(Cl)cc1)Nc1ccc(Br)cn1,-66.0
O=C(CSc1ncccc1-c1nc2ccccc2[nH]1)Nc1ccc2c(c1)OCCO2,-71
COc1ccccc1C(=O)N/N=C/c1cnc2ccccc2n1,-101.6
CCC/C(=N/NC(=O)c1ccc2c(c1)OCO2)c1cccs1,-69.3
Cc1ccc(C(=O)Nc2ccc3ccccc3c2)cc1,–
O=C(CCc1ccccc1)Nc1ccc(NC(=O)c2ccco2)nc1,-70.8
